Experimental data: PubChem BioAssay (Tox21)
Where “and” joins values, the source holds several entries; their conditions need not be identical. Equal entries are not always repeated. Inconclusive results are not listed. Entries that show only a call come without a potency. A structure can be active in one record and inactive in another. Calls of active or inactive are those of the source. Unless noted, the call rests on the fitted dose curve; in most records, active means well fitted curve in the direction sought with a large enough effect in the repeat runs; inconclusive means weak or mixed curves; inactive means no such curve, though single readings can be large; an effect the other way counts as inactive or inconclusive.

Columns and labels:
[1] = molecular target: Estrogen receptor (Homo sapiens) (UniProt P03372); test: qHTS assay to identify small molecule antagonists of the estrogen receptor alpha (ER-alpha) signaling pathway using the BG1 cell line in the presence of 0.1 nM 17-beta-estradiol (AID 1259244); further: nearly all actives have a fitted effect of over 50% in size; further: potency means the concentration at half of the fitted maximal effect
In short: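 VM7Luc4E2; 4xERE-luciferase; 0.1 nM E2 final; 22 h co-incubation, 37C; ONE-Glo luminescence after 30 min at room temperature.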

[2] = qHTS assay to identify small molecule phospholipidosis (PLD) inducers (AID 1259344; active means well fitted curve in the direction sought with a large enough effect; an effect the other way counts as inactive or inconclusive)
In short: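 Quantitative HTS in HepG2: compound plus LipidTOX Red dye for 24 h, paraformaldehyde fixation with Hoechst 33342, widefield high-content imaging; amiodarone as positive and DMSO as negative control.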

[3] = qHTS assay to identify small molecule HDAC inhibitors (AID 1259364); further: potency means the concentration at half of the fitted maximal effect;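 further: wild-type HCT-116 cells with endogenous class I/II HDAC activity; nearly all actives have a fitted effect of over 45% in size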
In short: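 Relative class I and II HDAC activity is taken from the luminogenic signal in HCT-116 cells, with compound exposure 2 hr and reagent development 30 min at room temperature.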

[4] = qHTS assay to identify small molecule HDAC inhibitors - cell viability counter screen (AID 1259365); further: nearly all actives have a fitted effect of over 50% in size; further: potency means the concentration at half of the fitted maximal effect
In short: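 Cytotoxicity was gauged in wild-type HCT-116 cells after a brief 2hr treatment with DMSO-dissolved compounds at 37C and 5% CO2, using CellTiter-Glo luminescence developed for 30min at room temperature.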

[5] = qHTS assay to identify small molecule agonists of the sonic hedgehog signaling (Shh) pathway - cell viability counter screen (AID 1259366); further: nearly all actives have a fitted effect of over 50% in size; further: potency means the concentration at half of the fitted maximal effect
In short: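 Stable Gli1-Luc NIH/3T3 clone, 2,000 cells/well. Compound exposure 24hr at 37C. Read-out: CellTiter-Fluor fluorescence.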

[6] = qHTS assay to identify small molecule antagonists of the sonic hedgehog signaling (Shh) pathway - cell viability counter screen (AID 1259367); further: nearly all actives have a fitted effect of over 55% in size; further: potency means the concentration at half of the fitted maximal effect
In short: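 Seed 3T3 Gli1-Luc cells at 2,000 per well; incubate 4 hr; add compound in DMSO, then conditioned medium; incubate at 37C with 5% CO2; add CellTiter-Fluor after 23 hr; read fluorescence 1 hr later.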

[7] = qHTS assay to identify small molecule agonists of the sonic hedgehog signaling (Shh) pathway (AID 1259368; calls by dose curve;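 further: NIH/3T3-derived 3T3Gli1-Luc cells carrying a stable Gli1-driven firefly luciferase reporter; series mostly up to about 92 µM; nearly all actives have a fitted effect of over 15% in size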)
In short: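 Mouse fibroblast (NIH/3T3) reporter cells with stably integrated Gli1-Luc were treated 24 hr with compound; firefly luciferase luminescence served as the read-out.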

[8] = molecular target: Estrogen receptor beta (Homo sapiens) (UniProt Q92731); test: qHTS assay to identify small molecule agonists of the estrogen receptor beta (ER-beta) signaling pathway (AID 1259377; active means well fitted activation curve with a large enough effect in the signal ratio in the repeat runs, not every such curve was filed as active; the % refers to the signal ratio)
In short: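 Measured by fluorescence intensity from a B/G FRET beta-lactamase substrate (2 h, room temperature) in ER-beta-UAS-bla HEK293T cells treated with DMSO-dissolved compounds for 16 hr at 37C and 5% CO2.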

[9] = molecular target: Estrogen receptor beta (Homo sapiens) (UniProt Q92731); test: qHTS assay to identify small molecule antagonists of the estrogen receptor beta (ER-beta) signaling pathway (AID 1259378; active means well fitted inhibition curve with a large enough effect in the signal ratio in the repeat runs, not every such curve was filed as active; the % refers to the signal ratio; further: potency means the concentration at half of the fitted maximal effect)
In short: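 ER-beta-UAS-bla HEK293T cells in 2% charcoal-stripped FBS medium treated with compound plus 1nM final 17-beta-estradiol for 16 hr at 37C. Beta-lactamase reporter read by FRET substrate fluorescence after 2 hours at room temperature.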

[10] = qHTS assay to identify small molecule agonists of the androgen receptor (AR) signaling pathway in the presence of an antagonist - cell viability counter screen (AID 1259379); further: nearly all actives have a fitted effect of over 25% in size; further: potency means the concentration at half of the fitted maximal effect
In short: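 A CellTiter-Fluor read-out measured viability of MDA-kb2 reporter cells (MMTV promoter with AR and GR response elements). Treatment: nilutamide 3.0uM final with compounds at 15 concentrations, 16 hr, 37C, 0% CO2.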

[11] = qHTS assay to identify small molecule agonists of the estrogen receptor beta (ER-beta) signaling pathway - cell viability counter screen (AID 1259380); further: nearly all actives have a fitted effect of over 30% in size; further: potency means the concentration at half of the fitted maximal effect
In short: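 Cells used were ER-beta-UAS-bla HEK293T in medium with 2% charcoal-stripped FBS. They were treated for 16 hr at 37C. Viability came from CellTiter-Glo luminescence.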

[12] = qHTS assay to identify small molecule antagonists of the estrogen receptor beta (ER-beta) signaling pathway - cell viability counter screen (AID 1259382); further: nearly all actives have a fitted effect of over 55% in size; further: potency means the concentration at half of the fitted maximal effect
In short: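 Agonist-stimulated (1nM E2) ER-beta-UAS-bla HEK293T cells are incubated with library compounds for 16 hr at 37C. Cell viability is then assessed in the reporter-assay wells by adding CellTiter-Glo and reading luminescence after 30 min.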

[13] = molecular target: Estrogen receptor (Homo sapiens) (UniProt P03372); test: qHTS assay to identify small molecule agonists of the estrogen receptor alpha (ER-alpha) signaling pathway in the presence of an antagonist (AID 1259383; calls by dose curve; further: nearly all actives have a fitted effect of over 15% in size; further: potency means the concentration at half of the fitted maximal effect; on activation: top concentration of the series differs between compounds)
In short: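 Using VM7Luc4E2 cells seeded 24hr before treatment, antagonist ICI-182,780 (10.0nM final) was added, followed by compounds at 15 concentrations. Plates incubated 22hr; ONE-Glo luminescence quantified reporter activity.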

[14] = qHTS assay to identify small molecule agonists or antagonists of the thyroid stimulating hormone receptor (TSHR) signaling pathway - wild type cell line counter screen (AID 1259384; calls by dose curve)
In short: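 Wild-type Hek293 cells, 800/well, 18 h at 37C, then compound with Ro20-1724 for 30 min RT. cAMP by HTRF (cAMP-d2/anti-cAMP cryptate), 1 h RT, fluorescence read. 15 concentrations, triplicates.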

[15] = molecular target: Thyrotropin receptor (Homo sapiens) (UniProt P16473); test: qHTS assay to identify small molecule antagonists of the thyroid stimulating hormone receptor (TSHR) signaling pathway (AID 1259385; calls by dose curve; further: nearly all actives have a fitted effect of over 20% in size; further: potency means the concentration at half of the fitted maximal effect)
In short: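 TSHR-HEK293 cells (800/well) plated 18 h, then compounds with Ro20-1724 and TSH at 1.5 ng/mL final, 30 min at room temperature. cAMP quantified by HTRF (cAMP-d2/anti-cAMP-cryptate, 1 h); 15 concentrations in triplicate.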

[16] = qHTS assay to identify small molecule agonists of the estrogen receptor alpha (ER-alpha) signaling pathway in the presence of an antagonist - cell viability counter screen (AID 1259386);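 further: cells exposed to compounds for 22 h at 37 °C before the viability read; nearly all actives have a fitted effect of over 30% in size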; further: potency means the concentration at half of the fitted maximal effect
In short: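 ICI-182,780 at 10.0nM final accompanies the compound titration (15 concentrations, 22hr, 37C) on VM7Luc4E2 cells. The CellTiter-Fluor fluorescence readout runs in the same wells as the luciferase assay.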

[17] = molecular target: Progesterone receptor (Homo sapiens) (UniProt P06401); test: qHTS assay to identify small molecule agonists of the progesterone receptor (PR) signaling pathway (AID 1346784; calls by dose curve; further: nearly all actives have a fitted effect of over 30% in size)
In short: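 The screen uses PR-UAS-bla HEK 293T cells in charcoal-stripped serum (2%). Compounds are applied for 16 hr at 37C after a 6 hr pre-incubation, and reporter activity is detected with a FRET beta-lactamase substrate after 2 hr at room temperature.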

[18] = qHTS assay to identify small molecule antagonists of the sonic hedgehog signaling (Shh) pathway (AID 1259369; calls by dose curve; further: nearly all actives have a fitted effect of over 45% in size; further: potency means the concentration at half of the fitted maximal effect)
In short: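 Conditioned medium drives Shh signalling in 3T3Gli1-Luc cells; compounds in DMSO co-applied, 24hr at 37 C, then luciferase luminescence.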

Estrogen receptor (Homo sapiens), sequence (P03372 whole entry, looked up): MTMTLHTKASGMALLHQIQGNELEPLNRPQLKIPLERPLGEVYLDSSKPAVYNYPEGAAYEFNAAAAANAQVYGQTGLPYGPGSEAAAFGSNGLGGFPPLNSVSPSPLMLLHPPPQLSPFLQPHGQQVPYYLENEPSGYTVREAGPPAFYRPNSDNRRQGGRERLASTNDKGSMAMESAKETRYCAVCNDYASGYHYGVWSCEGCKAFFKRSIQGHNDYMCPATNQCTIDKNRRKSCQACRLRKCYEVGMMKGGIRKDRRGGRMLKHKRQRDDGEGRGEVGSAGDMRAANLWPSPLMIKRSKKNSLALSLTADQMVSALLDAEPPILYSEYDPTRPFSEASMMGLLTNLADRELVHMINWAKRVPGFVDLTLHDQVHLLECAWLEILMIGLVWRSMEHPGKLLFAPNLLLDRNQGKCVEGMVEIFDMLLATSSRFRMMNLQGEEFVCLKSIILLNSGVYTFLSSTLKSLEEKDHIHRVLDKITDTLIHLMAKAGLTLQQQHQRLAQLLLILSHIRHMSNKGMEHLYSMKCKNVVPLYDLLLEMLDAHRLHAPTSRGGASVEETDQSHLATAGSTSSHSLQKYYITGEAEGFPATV
Progesterone receptor (Homo sapiens), sequence (P06401 whole entry, looked up): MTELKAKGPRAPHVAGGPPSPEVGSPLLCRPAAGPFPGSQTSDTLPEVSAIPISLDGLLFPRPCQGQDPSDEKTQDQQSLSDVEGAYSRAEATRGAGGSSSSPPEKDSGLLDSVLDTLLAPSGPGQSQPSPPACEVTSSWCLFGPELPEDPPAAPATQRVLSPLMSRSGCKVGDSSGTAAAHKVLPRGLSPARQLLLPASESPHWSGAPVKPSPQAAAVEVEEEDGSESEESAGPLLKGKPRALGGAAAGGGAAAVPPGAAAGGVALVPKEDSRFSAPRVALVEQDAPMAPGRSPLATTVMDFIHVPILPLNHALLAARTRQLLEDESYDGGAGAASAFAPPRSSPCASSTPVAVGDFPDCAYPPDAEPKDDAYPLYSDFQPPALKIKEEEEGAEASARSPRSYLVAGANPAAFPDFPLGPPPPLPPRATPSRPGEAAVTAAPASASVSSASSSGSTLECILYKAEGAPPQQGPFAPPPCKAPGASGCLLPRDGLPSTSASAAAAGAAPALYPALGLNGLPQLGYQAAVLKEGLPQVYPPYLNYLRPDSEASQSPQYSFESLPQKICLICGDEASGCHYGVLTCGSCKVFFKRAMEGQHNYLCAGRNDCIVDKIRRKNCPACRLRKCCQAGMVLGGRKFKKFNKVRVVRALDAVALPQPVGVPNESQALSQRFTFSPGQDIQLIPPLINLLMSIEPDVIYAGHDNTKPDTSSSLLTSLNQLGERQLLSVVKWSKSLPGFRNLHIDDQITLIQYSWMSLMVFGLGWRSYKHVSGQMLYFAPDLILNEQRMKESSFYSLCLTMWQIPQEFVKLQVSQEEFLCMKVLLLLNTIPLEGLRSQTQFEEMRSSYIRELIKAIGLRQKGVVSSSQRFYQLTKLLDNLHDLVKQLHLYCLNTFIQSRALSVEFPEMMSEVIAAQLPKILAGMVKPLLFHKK
Thyrotropin receptor (Homo sapiens), sequence (P16473 whole entry, looked up): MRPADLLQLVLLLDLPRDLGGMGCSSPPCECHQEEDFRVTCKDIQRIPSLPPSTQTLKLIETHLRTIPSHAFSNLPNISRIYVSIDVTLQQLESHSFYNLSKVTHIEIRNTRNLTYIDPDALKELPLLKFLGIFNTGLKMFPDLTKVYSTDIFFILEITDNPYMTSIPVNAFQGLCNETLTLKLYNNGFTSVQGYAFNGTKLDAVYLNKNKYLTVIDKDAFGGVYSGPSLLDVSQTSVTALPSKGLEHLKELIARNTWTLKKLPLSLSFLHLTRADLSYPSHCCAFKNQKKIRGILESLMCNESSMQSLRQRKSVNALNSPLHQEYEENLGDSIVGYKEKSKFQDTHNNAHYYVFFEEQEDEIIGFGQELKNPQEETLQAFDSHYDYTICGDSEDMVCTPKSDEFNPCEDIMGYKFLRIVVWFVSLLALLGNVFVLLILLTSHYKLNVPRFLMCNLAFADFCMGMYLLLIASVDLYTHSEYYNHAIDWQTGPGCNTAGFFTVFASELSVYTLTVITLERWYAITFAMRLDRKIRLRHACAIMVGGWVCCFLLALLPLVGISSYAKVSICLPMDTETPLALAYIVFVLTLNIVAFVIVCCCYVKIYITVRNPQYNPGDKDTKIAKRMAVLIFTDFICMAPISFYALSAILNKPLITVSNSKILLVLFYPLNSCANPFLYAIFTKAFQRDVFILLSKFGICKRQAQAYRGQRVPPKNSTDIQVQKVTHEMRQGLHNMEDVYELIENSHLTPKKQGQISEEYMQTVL
Estrogen receptor beta (Homo sapiens), sequence (Q92731 whole entry, looked up): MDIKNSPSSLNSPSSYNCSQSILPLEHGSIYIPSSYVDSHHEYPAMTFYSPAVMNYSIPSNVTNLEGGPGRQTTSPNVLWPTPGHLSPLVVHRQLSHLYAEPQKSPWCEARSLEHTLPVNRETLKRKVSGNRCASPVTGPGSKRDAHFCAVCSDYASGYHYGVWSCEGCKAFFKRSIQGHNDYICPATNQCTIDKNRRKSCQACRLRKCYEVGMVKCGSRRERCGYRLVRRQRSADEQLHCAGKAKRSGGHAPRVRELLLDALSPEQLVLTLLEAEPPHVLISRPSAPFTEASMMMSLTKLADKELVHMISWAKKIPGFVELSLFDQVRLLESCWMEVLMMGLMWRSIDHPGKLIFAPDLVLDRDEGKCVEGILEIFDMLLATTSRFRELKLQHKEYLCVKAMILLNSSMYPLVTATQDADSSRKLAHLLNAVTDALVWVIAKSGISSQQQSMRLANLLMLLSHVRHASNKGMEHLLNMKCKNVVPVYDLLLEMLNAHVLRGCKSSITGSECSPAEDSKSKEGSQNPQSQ

SMILES | Potency [1] | outcome [2] | Potency [3] | Potency [4] | Potency [5] | Potency [6] | outcome [7] | outcome [8] | Potency [9] | Potency [10] | Potency [11] | Potency [12] | Potency [13] | Potency [14] | Potency [15] | Potency [16] | Potency [17] | Potency [18]
OCCOc1ccccc1 | inactive | inactive | inactive | inactive | inactive | inactive | inactive | inactive | inactive | inactive | inactive | inactive | inactive | inactive | inactive | inactive | inactive | –
COCC(=O)N(c1c(C)cccc1C)C(C)C(=O)OC (stereo not given) | inactive | inactive | inactive | inactive | inactive | inactive | inactive | inactive | inactive | inactive | inactive | inactive | inactive | inactive | inactive | inactive | inactive | –
O=C(O)c1nc(Cl)ccc1Cl | inactive | – | inactive | inactive | inactive | inactive | – | – | – | inactive | inactive | inactive | inactive | inactive | inactive | inactive | inactive | inactive
Oc1ccccc1-c1ccccc1 | inactive | inactive | inactive | inactive | inactive | inactive | inactive | – | – | inactive | inactive | inactive | inactive | – | – | inactive | inactive | inactive and 62.6 µM (active)
CCC[N+]1(C)CCCC1 | – | – | inactive | inactive | inactive | inactive | inactive | – | – | inactive | inactive | inactive | – | – | – | inactive | inactive | inactive
COP(=O)(OC)C(O)C(Cl)(Cl)Cl (stereo not given) | – | inactive | inactive | inactive | inactive | inactive | – | – | – | inactive | inactive | inactive | – | inactive | inactive | inactive | inactive | –
COP(=O)(OC)OC=C(Cl)Cl | inactive | inactive | inactive | inactive | inactive | inactive | – | inactive | inactive | inactive | inactive | inactive | inactive | – | – | inactive | inactive | –
Nc1ccc(-c2ccc(N)c(Cl)c2)cc1Cl | 48.6 µM (active) | – | inactive and 27.3 µM (active) | inactive | inactive and 7.18 µM (active) and 30.6 µM (active) | 2.27 µM (active) and 8.63 µM (active) | – | – | 25.5 µM (active) and 30.6 µM (active) | inactive and 54.5 µM (active) | 30.6 µM (active) | 61.1 µM (active) | inactive | inactive | inactive and 57 µM (active) | inactive | – | 2.74 µM (active) and 1.01 µM (active)
O=C(O)C(Cl)Cl | inactive | inactive | inactive | inactive | inactive | inactive | inactive | – | – | inactive | inactive | inactive | inactive | inactive | inactive | inactive | inactive | –
C[N+](C)(C)Cc1ccccc1 | inactive | – | inactive | inactive | inactive | inactive | – | – | – | inactive | inactive | inactive | inactive | inactive | inactive | inactive | inactive | –
Nc1ccccc1 | – | inactive | inactive | inactive | inactive | inactive | – | – | – | inactive | inactive | inactive | – | inactive | inactive | inactive | inactive | inactive
Cc1cc(-c2ccc(N)c(C)c2)ccc1N | 34.4 µM (active) | – | 48.4 µM (active) | inactive | inactive | inactive | – | – | – | inactive | – | inactive | 2.14 µM (active) and inactive | – | – | inactive | inactive | –
CC[N+](CC)(CC)CC | – | inactive | inactive | inactive | inactive | inactive | – | – | – | inactive | inactive | inactive | – | inactive | inactive | inactive | inactive | –
CCCCCCCCCCCCCC[P+](CCCCCC)(CCCCCC)CCCCCC | 2.74 µM (active) and 3.09 µM (active) and 3.43 µM (active) | – | inactive | 34.5 µM (active) and 69.1 µM (active) and inactive | 13.7 µM (active) and 21.9 µM (active) and inactive | 15.4 µM (active) and 54.9 µM (active) and inactive | inactive | – | – | 9.73 µM (active) and 24.5 µM (active) and 2.43 µM (active) | 12.2 µM (active) and 27.5 µM (active) | 13.7 µM (active) and 27.5 µM (active) and inactive | inactive | inactive | 68.9 µM (active) and 69.1 µM (active) and inactive | 9.73 µM (active) and 21.9 µM (active) and 6.85 µM (active) | inactive | –
